This excerpt belongs to a sample that is enriched for hits.
CBX7 inh – inhibitors of human CBX7 binding to H3K27me3 peptide | O95931 | AlphaScreen His6-CBX7 / biotin-H3K27me3 peptide binding; active compounds read low | normalised signal (fraction of DMSO) (test concentration not listed) | hit rate 1.1% among 66,000; in the data active = normalised signal below about 0.5
Target sequence (O95931 whole entry, looked up): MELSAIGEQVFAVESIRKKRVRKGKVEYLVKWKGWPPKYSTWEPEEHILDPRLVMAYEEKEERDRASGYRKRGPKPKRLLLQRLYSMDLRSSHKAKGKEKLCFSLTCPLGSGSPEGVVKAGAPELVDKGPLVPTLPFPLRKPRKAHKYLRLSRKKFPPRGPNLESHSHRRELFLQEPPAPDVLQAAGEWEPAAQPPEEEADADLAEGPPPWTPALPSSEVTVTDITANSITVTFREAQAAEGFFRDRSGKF
* marks the source's active call; other numbers are inactive results.

Results for CCN(CC)CCCNC(=O)Cc1cn(C)c2ccccc12 ?
CBX7 inh: 0.98

Results for COc1ccc(N2CCN(c3oc(COc4ccccc4F)nc3C#N)CC2)cc1 ?
CBX7 inh: 0.55

How did Cc1cccc(C)c1Nc1c(-c2ccsc2)nc2ccccn12 do in these assays?
CBX7 inh: 0.91

How did Cc1ccc2cc(CCNC(=O)CCc3ccccc3)c(=O)[nH]c2c1 do in these assays?
CBX7 inh: 1.1

How did CCCCNC(=O)C1CCCN(Cc2nc(-c3ccc(CC)cc3)oc2C)C1 (stereo unspecified) do in these assays?
CBX7 inh: 0.99

How did Cc1ccc(OCCN2CCN(c3ccc(C)c(C)c3)CC2)cc1 do in these assays?
CBX7 inh: 0.4*

How did COc1ccc(C(=O)NCc2nnc(SCC(=O)Nc3cc(C)on3)o2)cc1OC do in these assays?
CBX7 inh: 0.96

What do the screens show for `Cc1ccccc1NCc1nc2ccccc2n1Cc1ccccc1`?
CBX7 inh: 0.42*

How did O=C(Cn1ccc2ccccc2c1=O)NCCC(=O)Nc1nc2ccccc2s1 do in these assays?
CBX7 inh: 1

Results for O=C(Nc1nc(-c2ccccn2)cs1)c1cccc(Oc2ccccc2)c1 ?
CBX7 inh: 0.039*

What do the screens show for `COCCn1cnc2sc(C(=O)Nc3ccc(F)cc3Cl)c(C)c2c1=O`?
CBX7 inh: 1.1

Results for O=C(NCCC1=CCCCC1)C1(S(=O)(=O)c2ccc(Cl)cc2)CC1 ?
CBX7 inh: 1

Results for Cn1cc(CC(=O)NCCCN2CCCC2)c2ccccc21 ?
CBX7 inh: 0.96

What do the screens show for `Cc1cccc(-c2nc(CN3CCCC(C(=O)NCc4ccccc4)C3)c(C)o2)c1` (stereo unspecified)?
CBX7 inh: 0.94

Results for CCC(Sc1nc2ccccc2o1)C(N)=O (stereo unspecified) ?
CBX7 inh: 1.1

How did c1cncc(Cc2nnc(N3CCC4(CC3)OCCO4)c3ccccc23)c1 do in these assays?
CBX7 inh: 1

What do the screens show for `COc1ccc(CCNc2oc(COc3ccc(Cl)cc3)nc2C#N)cc1`?
CBX7 inh: 0.93

What do the screens show for `COc1ccc(-c2noc(CCC(=O)Nc3cccc(Cl)c3)n2)cc1`?
CBX7 inh: 0.95

Results for Oc1cccc(Nc2nc(-c3ccccn3)cs2)c1 ?
CBX7 inh: 0.19*

How did Cc1ccc(C)c(NC(=O)CSc2nccn2-c2ccc(Cl)cc2)c1 do in these assays?
CBX7 inh: 0.8

Results for Cc1cc(C)cc(NC(=O)c2ccc(CNc3c(N4CCC(C)CC4)c(=O)c3=O)cc2)c1 ?
CBX7 inh: 1

Results for CCC(=C(c1ccc(OC)cc1)c1ccc(OC)cc1)c1cn(CC(O)CN2CCCC2)c2ccccc12 (stereo unspecified) ?
CBX7 inh: 0.26*

Results for CCOC(=O)CNS(=O)(=O)c1ccc2[nH]cc(C(=O)O)c(=O)c2c1 ?
CBX7 inh: 0.71

What do the screens show for `COc1ccc(NC(=O)CN(c2ccc(OC)cc2)S(=O)(=O)c2cccnc2)cc1`?
CBX7 inh: 1.1

Results for CCC(=O)N1CCc2cc(S(=O)(=O)NC(C)c3ccccc3)ccc21 (stereo unspecified) ?
CBX7 inh: 1.3

Results for COc1cc(OC)cc(-n2nc(C(=O)N3CCN(c4ccccc4)CC3)c3ccccc3c2=O)c1 ?
CBX7 inh: 0.87

What do the screens show for `CCCCN(C)CCNC(=O)c1cc2c(-c3ccc(OC)c(OC)c3)nn(C)c2s1`?
CBX7 inh: 0.84

Screening data as filed in PubChem BioAssay.
